B2AR arrestin = beta2AR (human) beta-arrestin recruitment activity. P07550. beta-arrestin recruitment to beta2AR, cell-based reporter. Potency, µM (top dose mostly 46.1 µM), hits mostly activators. hit rate 0.02% among 330,000. AID 492947; active means well fitted activation curve with a large enough effect; inconclusive means small, poorly fitted or top-dose-only effect; further: nearly all actives have a fitted effect of over 65% in size
D3 antag = blocks the human D3 dopamine receptor | P35462 | D3R cells, DiscoveRx beta-arrestin luminescence, antagonist mode; stronger effect = lower value | max response, negative = inhibition, % | hit rate 2.5% among 360,000 | AID 652054; in the data active means max response below about -50%; inconclusive means no clear call, values can overlap the other calls
Target sequence (P35462 whole entry, looked up): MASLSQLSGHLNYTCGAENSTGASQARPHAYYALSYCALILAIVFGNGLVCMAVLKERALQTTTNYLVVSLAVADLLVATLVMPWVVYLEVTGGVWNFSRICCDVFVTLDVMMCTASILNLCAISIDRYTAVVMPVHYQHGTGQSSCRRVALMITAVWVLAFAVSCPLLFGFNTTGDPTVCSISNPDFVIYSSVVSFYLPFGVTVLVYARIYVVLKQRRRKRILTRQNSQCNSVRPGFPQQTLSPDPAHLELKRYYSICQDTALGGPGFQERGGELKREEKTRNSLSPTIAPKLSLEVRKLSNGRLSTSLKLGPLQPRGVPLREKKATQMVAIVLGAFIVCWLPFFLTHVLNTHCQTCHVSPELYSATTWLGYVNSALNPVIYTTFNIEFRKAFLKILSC
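Cells plated overnight at 1500 cells/well, then exposed to library compounds with dopamine controls for 90 minutes at 37 degrees C. DiscoveRx reagent added for 30–60 minutes at room temperature; luminescence read, quantitative HTS format.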
Giardia kill = Giardia lamblia killing. Giardia lamblia trophozoite viability. activity change, % at 7.66 µM, hits read low. hit rate 0.15% among 340,000; in the data active means activity change below about -80%; inconclusive means between about -30% and that limit;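 further: parasites exposed to compound for two days anaerobically before the ATP read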
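Giardia lamblia trophozoites (100 cells/well) were incubated with compounds for 48 h at 37 deg C under anaerobic conditions. Viability was read as ATP content by one-step luminescence after 15-30 min at room temperature.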
DRD3 agonist = agonists of human D3 dopamine receptor | D3R DiscoveRx beta-arrestin cells, luminescence, 90 min | max activation, % | hit rate 0.58% among 410,000 | AID 652048; in the data active means max activation above about 30%
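Agonist mode: compounds and dopamine controls were applied to plated cells for 90 min at 37 degrees C after an overnight attachment at 1500 cells/well. Luminescent read-out followed 30 - 60 minutes at room temperature with DiscoveRx detection reagent.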
Of the large screens only hits and unclear results are named; the others gave an inactive call. Only some compounds are listed: those with a hit (about 2.8% of all), similar ones and a draw of the others.

COc1ccc2ccc3c(c2c1)N=C[C@]1(O3)N(C)c2ccccc2C1(C)C	D3 antag -70.3
CC(c1ccccc1)N1C(=O)c2ccc(C(=O)Nc3ccccc3C(=O)O)cc2C1=O (stereo unspecified)	DRD3 agonist 32
C=C1C(=O)[C@@]23[C@H](O)C[C@@H]4C(C)(C)CC[C@H](O)[C@@]4(C)[C@@H]2CC[C@@H]1[C@H]3O	D3 antag -57
Cc1c(C(=O)NC(Cc2ccccc2)c2nc3ccccc3[nH]2)cccc1[N+](=O)[O-] (stereo unspecified)	none
O=C(Nc1ccccc1)c1nn(-c2ccccc2)c(=O)cc1C(F)(F)F	D3 antag -50
O=C(NCc1ccc(F)cc1)c1ccc(CSc2nc3ccncc3n2Cc2ccc(F)cc2)cc1	none (no result: B2AR arrestin, D3 antag, Giardia kill)
N/C(=N\O)c1ccc([N+](=O)[O-])s1	Giardia kill -88
CCc1ccc(-c2cc(C(=O)Nc3ccc(S(=O)(=O)NC(C)=O)cc3)c3ccccc3n2)cc1	D3 antag -93
CNC(=O)COc1ccc(Nc2nnc(-c3ccc(C)c(S(=O)(=O)NC(C)(C)C)c3)c3ccccc23)cc1	none (no result: B2AR arrestin, D3 antag, Giardia kill)
CCc1ccccc1NC(=O)CSc1ncccc1C(=O)O	none (no result: B2AR arrestin, D3 antag, Giardia kill)
OCC(O)CS (stereo unspecified)	none (no result: B2AR arrestin, D3 antag, Giardia kill)
COc1ccc(N/N=C(/N=Nc2nc(C)cc(=O)[nH]2)c2ccccc2)cc1	D3 antag -57
C=CCN(CC=C)C(=S)NC(=O)c1ccc(-c2ccccc2)cc1	none
Cc1ccc(CSC2=Nc3ccccc3C3=NC(CCC(=O)NC4CCCCC4)C(=O)N23)cc1 (stereo unspecified)	none (no result: B2AR arrestin, D3 antag, Giardia kill)
O=C(NCCN1CCC(n2c(=O)[nH]c3ccccc32)CC1)c1cccnc1Cl	D3 antag -68.7 (no result: B2AR arrestin, Giardia kill)
Cc1cc(C)n(/N=C/c2cc([N+](=O)[O-])ccc2O)c(=O)c1	D3 antag -67
Cc1ccc(C)c(OCCOCCN2CCOCC2)c1	D3 antag -56
Oc1ccc(CNCC2COc3ccccc3O2)cc1 (stereo unspecified)	D3 antag -73
Cc1cc(C)nc(SCCCNCc2c(F)cccc2Cl)n1	none
CC(Oc1ccccc1)C(=O)Nc1nc2ccc(S(N)(=O)=O)cc2s1 (stereo unspecified)	none (no result: B2AR arrestin, D3 antag, Giardia kill)
Nc1nc(OCc2ccccc2)c2[nH]cnc2n1	D3 antag -121 (no result: B2AR arrestin)
NC(N)=N/N=C/c1cc([N+](=O)[O-])ccc1O	none
O=C(NNC1=Nc2cccc3cccc1c23)c1ccc(Br)cc1	D3 antag -97
CCOC(=O)c1nnn(-c2nonc2N)c1-c1ccc(OC)cc1	D3 antag -54
Cc1ccc(NC(=O)Cn2c(=O)n(CCCCCC(=O)NCc3ccc(F)cc3)c(=O)c3sccc32)cc1C	none (no result: B2AR arrestin, D3 antag, Giardia kill)
CC(=O)Nc1ccc(S(=O)(=O)N[C@H](C(=O)O)C(C)C)cc1	none
COc1ccc(Cl)cc1NC(=S)NCCC(c1ccccc1)c1ccccc1	D3 antag -65
CCc1nc2c(OCCn3cccc3)cccn2c1N(C=O)Cc1ccccc1	DRD3 agonist 45 (no result: B2AR arrestin, Giardia kill)
Cc1ccc(S(=O)(=O)/N=C2\C=C(Nc3ccc(O)cc3)C(=O)c3ccccc32)cc1	D3 antag -94
CC(C)(C)Nc1nc(NN)nc(NC(C)(C)C)n1	D3 antag -80.0
COC(=O)Cc1ccc(N(Cc2ccccc2F)S(=O)(=O)c2ccc(Cl)cc2)cc1	D3 antag -56
CC(=O)Nc1ccc(S(=O)(=O)NCc2cn3c(C)csc3n2)cc1	D3 antag -69
ONC(=Nc1cccc(C(F)(F)F)c1)c1cccnc1	D3 antag -63
COc1cccc2c1C(=O)C=C(C)C2=O	none
O=C(NCc1ccc(F)cc1)C1C2C=CC3(CN(Cc4cccnc4)C(=O)C13)O2 (stereo unspecified)	DRD3 agonist 31
Cc1cccc(N2CCN(C(=O)Cn3ncc4c([nH]c5ccccc54)c3=O)CC2C)c1 (stereo unspecified)	none (no result: B2AR arrestin, D3 antag, Giardia kill)
O=C(O)c1cccc(Nc2c([N+](=O)[O-])c(=O)oc3ccccc23)c1	none
COC(=O)/C=C1\S/C(=N/NC(=O)c2ccccc2)NC1=O	D3 antag -65
Oc1ccc2ccccc2c1-c1sc(Nc2ccccc2)n[n+]1-c1ccc(F)cc1	none
O=S(=O)(c1ccccc1)c1nc(-c2ccccc2Cl)oc1NCCCN1CCOCC1	D3 antag -71
COc1cc(C(C)=O)ccc1Oc1ncnc2c1cnn2-c1ccccc1	DRD3 agonist 36
CCCC/C(C)=N/NC(=O)CN(c1ccc(Br)cc1)S(=O)(=O)c1ccccc1	none
CCNC(=O)C(CCSC)NS(=O)(=O)c1ccc(C)cc1 (stereo unspecified)	none
CCCN1CCN(CCNC(=O)Nc2ccc(OC)c(OC)c2)CC1	none (no result: B2AR arrestin, D3 antag, Giardia kill)
CCOC(=O)Cc1csc(NC(=O)c2cc3c(s2)CCCC3)n1	none
COc1ccc(Nc2nc(Nc3ccc(OC)cc3)nc(-n3[nH]c(=O)c(C)c3C)n2)cc1	D3 antag -59
Cc1ccc(C2NC(c3ccc4c(c3)OCO4)=CC(c3cc(Br)ccc3O)N2)cc1 (stereo unspecified)	none (no result: B2AR arrestin, D3 antag, DRD3 agonist)
COc1ccc(C(=O)C2CCN(CC(=O)NCc3ccccc3)CC2)cc1	D3 antag -51.6
COc1cc(OC)c(NC(=O)c2cc(C)nc3c2c(C)nn3-c2ccc(C)cc2)cc1Cl	none (no result: B2AR arrestin, D3 antag, Giardia kill)
COc1ccc(NC(=O)CSc2nnc(NC(=O)Nc3ccccc3)s2)c(OC)c1	none (no result: B2AR arrestin, D3 antag, Giardia kill)
Nc1c(Cl)cc(-c2[nH]c3cc(C(=O)NCCO)ccc3c(=O)c2O)cc1Cl	DRD3 agonist 35
Cc1oc2c(cc(NS(=O)(=O)c3ccc(Cl)cc3)c3ccccc32)c1C(=O)OCc1ccccc1	none (no result: B2AR arrestin, D3 antag, Giardia kill)
CCOc1ccc(Nc2nn(-c3ccc(OC(F)(F)F)cc3)nc2C(C)=O)cc1	none (no result: B2AR arrestin, D3 antag, Giardia kill)
COc1ccc(-c2cc(C3CCN(C(=O)OC(C)(C)C)CC3)[nH]n2)cc1	none
COc1ccc(C(=O)Nc2ccc3ncccc3c2)cc1	Giardia kill inconclusive
COc1ccc(CNC(=O)c2ccc3c(c2)N(C)C(=O)C2CCCCN32)cc1OC (stereo unspecified)	none (no result: B2AR arrestin, D3 antag, Giardia kill)
Cc1cccc(NC(=O)CCC(=O)N/N=C/c2cc([N+](=O)[O-])ccc2O)c1	D3 antag inconclusive
Cc1ccc(S(=O)(=O)c2nc(-c3ccccc3)oc2NCCN2CCOCC2)cc1	D3 antag -73
CCN(N=O)[C@@H](Cc1ccccc1)CN(N=O)[C@@H](Cc1ccccc1)CN(C)N=O	DRD3 agonist 32
O=C(Nc1ccccc1C(=O)O)c1ccc(NC(=O)c2ccc(Br)o2)cc1	DRD3 agonist 115
CCCN(CCC)CCc1cccc2c1CC(=O)N2	DRD3 agonist 81 (no result: B2AR arrestin, D3 antag, Giardia kill)
Cc1ccc(NC(=S)NC2CCN(Cc3ccccc3)CC2)cc1	D3 antag -61
CCc1cccc(C)c1NC(=O)C1CCCN1S(=O)(=O)c1cccc2nsnc12 (stereo unspecified)	none (no result: B2AR arrestin, D3 antag, Giardia kill)

Screens (PubChem)
